Test results as given in PubChem BioAssay AID1159580 (chemical genetic matrix, 2015).
Out of some 5,500 compounds screened, about 2,000 (36%) were called active. About 18% were inconclusive and are not listed. The list shows a part of the results. Values without a mark were called inactive. Rule as the data show it: active = normalized growth mostly below about 0.91 (no sharp cut-off); inconclusive = no clear call, values can overlap the other calls; inactive = mostly above about 0.92.

Assay: chemical genetic growth profiling, strain panel (AID 1159580);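 also: tested at 20 µM; growth read once vehicle control cultures reached saturation at 30 °C; 1 = growth at the plate median or of vehicle wells; lower values mean less growth of the strain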
Conditions: S. cerevisiae deletion strains, growth OD
[1] = locus YDL101C, strain DUN1, stronger effect = lower value
[2] = locus YHR030C, strain SLT2, stronger effect = lower value

Work on `O=[N+]([O-])c1cc(C(F)(F)F)ccc1N1CCN(CCO)CC1` yielded a normalized growth (locus YAL013W, strain DEP1, stronger effect = lower value) of 0.995, a normalized growth (locus YBR229C, strain ROT2, stronger effect = lower value) of 0.987 and a normalized growth [1] of 0.989. It also gave a normalized growth (locus YDR150W, strain NUM1, stronger effect = lower value) of 1, a normalized growth (locus YEL061C, strain CIN8, stronger effect = lower value) of 0.993 and a normalized growth (locus YGR078C, strain PAC10, stronger effect = lower value) of 0.977. It also gave a normalized growth [2] of 0.953, a normalized growth (locus YHR087W, strain rtc3, stronger effect = lower value) of 1.03 and a normalized growth (locus YJL187C, strain SWE1, stronger effect = lower value) of 1. The normalized growth (locus YJR043C, strain POL32, stronger effect = lower value) was 0.991, the normalized growth (locus YJR075W, strain HOC1, stronger effect = lower value) was 0.986 and the normalized growth (locus YLR039C, strain RIC1, stronger effect = lower value) was 0.978. For the same compound, the normalized growth (locus YLR058C, strain SHM2 (second series), stronger effect = lower value) was 0.982, the normalized growth (locus YLR085C, strain ARP6, stronger effect = lower value) was 0.981 and the normalized growth (locus YLR262C, strain YPT6, stronger effect = lower value) was 0.97. It also gave a normalized growth (locus YML094W, strain GIM5, stronger effect = lower value) of 0.992, a normalized growth (locus YMR219W, strain ESC1, stronger effect = lower value) of 0.997 and a normalized growth (locus YMR263W, strain SAP30, stronger effect = lower value) of 0.937. The normalized growth (locus YNL153C, strain GIM3, stronger effect = lower value) was 0.99, the normalized growth (locus YNL298W, strain CLA4 (second series), stronger effect = lower value) was 0.941 and the normalized growth (locus YNL322C, strain KRE1, stronger effect = lower value) was 0.982. The normalized growth (locus YNR030W, strain Alg12, stronger effect = lower value) was 0.943, the normalized growth (locus YOL006C, strain TOP1, stronger effect = lower value) was 0.941 and the normalized growth (locus YPL055C, strain LGE1, stronger effect = lower value) was 1.03. It also gave a normalized growth (locus YPL241C, strain CIN2, stronger effect = lower value) of 0.974 and a normalized growth (locus YPR135W, strain CTF4, stronger effect = lower value) of 0.893.

`Cc1c(Cl)cccc1NC(=S)N1CCCN(c2nc3ccc(Cl)cc3s2)CC1` showed a normalized growth (locus YAR019C, strain CDC15, stronger effect = lower value) of 0.977, a normalized growth (locus YBL105C, strain PKC1, stronger effect = lower value) of 0.977 and a normalized growth (locus YBR135W, strain CKS1, stronger effect = lower value) of 0.983. It also gave a normalized growth (locus YBR136W, strain MEC1, stronger effect = lower value) of 0.979, a normalized growth (locus YBR160W, strain CDC28, stronger effect = lower value) of 0.978 and a normalized growth (locus YDL017W, strain CDC7, stronger effect = lower value) of 0.972. It also gave a normalized growth (locus YDL028C, strain MPS1, stronger effect = lower value) of 0.978, a normalized growth [1] of 0.965 and a normalized growth (locus YDL108W, strain KIN28, stronger effect = lower value) of 0.983. For the same compound, the normalized growth (locus YDL132W, strain cdc53, stronger effect = lower value) was 0.99, the normalized growth (locus YDL214C, strain PRR2, stronger effect = lower value) was 0.97 and the normalized growth (locus YDR052C, strain DBF4, stronger effect = lower value) was 0.986. For the same compound, the normalized growth (locus YDR054C, strain cdc34, stronger effect = lower value) was 0.975, the normalized growth (locus YDR226W, strain ADK1, stronger effect = lower value) was 0.984 and the normalized growth (locus YDR477W, strain SNF1, stronger effect = lower value) was 0.933. The normalized growth (locus YER123W, strain YCK3, stronger effect = lower value) was 0.936, the normalized growth (locus YER133W, strain GLC7, stronger effect = lower value) was 0.941 and the normalized growth (locus YFL009W, strain cdc4, stronger effect = lower value) was 0.98. For the same compound, the normalized growth (locus YFL029C, strain CAK1, stronger effect = lower value) was 0.968, the normalized growth (locus YFR003C, strain YPI1, stronger effect = lower value) was 0.985 and the normalized growth (locus YFR019W, strain FAB1, stronger effect = lower value) was 1.01. The normalized growth (locus YFR028C, strain CDC14, stronger effect = lower value) was 0.98, the normalized growth (locus YGR040W, strain KSS1, stronger effect = lower value) was 0.937 and the normalized growth (locus YGR052W, strain FMP48, stronger effect = lower value) was 0.975. The normalized growth (locus YGR092W, strain DBF2, stronger effect = lower value) was 0.722, the normalized growth [2] was 0.625 (active) and the normalized growth (locus YHR079C, strain IRE1, stronger effect = lower value) was 0.7. The normalized growth (locus YHR082C, strain KSP1, stronger effect = lower value) was 1.06, the normalized growth (locus YHR205W, strain SCH9, stronger effect = lower value) was 0.97 and the normalized growth (locus YIL147C, strain SLN1, stronger effect = lower value) was 0.981. The normalized growth (locus YJL095W, strain BCK1, stronger effect = lower value) was 0.863, the normalized growth (locus YJL128C, strain PBS2, stronger effect = lower value) was 0.957 and the normalized growth (locus YJL157C, strain FAR1, stronger effect = lower value) was 0.897. For the same compound, the normalized growth (locus YJR016C, strain ILV3, stronger effect = lower value) was 0.978, the normalized growth (locus YJR066W, strain TOR1 (second series), stronger effect = lower value) was 0.84 and the normalized growth (locus YJR066W, strain TOR1, stronger effect = lower value) was 0.947. For the same compound, the normalized growth (locus YKL048C, strain ELM1, stronger effect = lower value) was 0.97, the normalized growth (locus YKL067W, strain YNK1, stronger effect = lower value) was 0.947 and the normalized growth (locus YKL101W, strain HSL1, stronger effect = lower value) was 0.963. The normalized growth (locus YKL193C, strain SDS22, stronger effect = lower value) was 0.978, the normalized growth (locus YKL203C, strain TOR2, stronger effect = lower value) was 0.974 and the normalized growth (locus YLR113W, strain HOG1, stronger effect = lower value) was 0.794 (active). The normalized growth (locus YLR133W, strain CKI1, stronger effect = lower value) was 0.941, the normalized growth (locus YLR403W, strain SFP1, stronger effect = lower value) was 0.898 and the normalized growth (locus YML070W, strain DAK1, stronger effect = lower value) was 0.972. The normalized growth (locus YMR001C, strain CDC5, stronger effect = lower value) was 0.982, the normalized growth (locus YMR205C, strain PFK2 (second series), stronger effect = lower value) was 0.971 and the normalized growth (locus YMR277W, strain FCP1, stronger effect = lower value) was 0.976. It also gave a normalized growth (locus YNL006W, strain LST8, stronger effect = lower value) of 0.963, a normalized growth (locus YNL020C, strain ARK1, stronger effect = lower value) of 0.909 and a normalized growth (locus YNL161W, strain CBK1, stronger effect = lower value) of 0.986. It also gave a normalized growth (locus YNL183C, strain NPR1, stronger effect = lower value) of 0.989, a normalized growth (locus YNL207W, strain RIO2, stronger effect = lower value) of 0.976 and a normalized growth (locus YNL222W, strain SSU72, stronger effect = lower value) of 0.98. The normalized growth (locus YNL307C, strain MCK1 (second series), stronger effect = lower value) was 0.951, the normalized growth (locus YOL078W, strain AVO1, stronger effect = lower value) was 0.992 and the normalized growth (locus YOL136C, strain PFK27, stronger effect = lower value) was 0.942. The normalized growth (locus YOR061W, strain CKA2, stronger effect = lower value) was 0.87, the normalized growth (locus YOR119C, strain RIO1, stronger effect = lower value) was 0.974 and the normalized growth (locus YOR231W, strain MKK1, stronger effect = lower value) was 0.876. It also gave a normalized growth (locus YOR329C, strain SCD5, stronger effect = lower value) of 0.974, a normalized growth (locus YPL031C, strain PHO85, stronger effect = lower value) of 0.937 and a normalized growth (locus YPL153C, strain RAD53, stronger effect = lower value) of 0.908. For the same compound, the normalized growth (locus YPL204W, strain HRR25, stronger effect = lower value) was 0.876, the normalized growth (locus YPL209C, strain IPL1, stronger effect = lower value) was 0.978 and the normalized growth (locus YPL256C, strain CLN2, stronger effect = lower value) was 0.772 (active). For the same compound, the normalized growth (locus YPR025C, strain CCL1, stronger effect = lower value) was 0.975, the normalized growth (locus YPR106W, strain ISR1, stronger effect = lower value) was 0.981 and the normalized growth (locus YPR111W, strain DBF20, stronger effect = lower value) was 0.992. It also gave a normalized growth (strain NNK1, stronger effect = lower value) of 0.984 and a normalized growth (strain TSCII, stronger effect = lower value) of 0.976.
